The structures appear in SMILES notation. Calls of active or inactive are those of the source. The call rests on the fitted dose curve; in most records, active means well fitted curve in the direction sought with a large enough effect; inconclusive means small, poorly fitted or top-dose-only effect, or another doubt; inactive means no such curve, though single readings can be large or run the other way.

The test has as its target alpha-glucosidase (Oryza sativa, rice) (UniProt Q653V4). Nature of the test: Counterscreen for Glucocerebrosidase Inhibitors: qHTS Assay for Rice alpha-Glucosidase at pH 5.0 (AID 997). To be noted: rice alpha-glucosidase enzyme activity; series mostly up to 76.9 µM. From the text: NIH Chemical Genomics Center [NCGC]
NIH Molecular Libraries Screening Centers Network [MLSCN]
PI Name: Zheng, Wei [NIH]
Alpha-glucosidase is responsible for hydrolysis of terminal, non-reducing 1,4-linked alpha-D-glucose residues with release of alpha-D-glucose. It is a lysosomal hydrolase that is required for the degradation of a small percentage (1-3%) of cellular glycogen in human. Deficiency of this enzyme results in glycogen-storage disease type II (GSDII), also referred to as Pompe disease, an autosomal recessive disorder. Structurally normal glycogen is accumulated in lysosomes and cytoplasm in affected patients, primarily in muscle tissues. Excessive glycogen storage within lysosomes may interrupt normal functioning of other organelles and leads to cellular injury. In turn, this leads to enlargement and dysfunction of the entire organ involved (eg, cardiomyopathy and muscle weakness).
It has reported that the improper folding and trafficking of alpha-glucosidase resulted from the genetic mutations may account for a significant number of Prope patients. […] We optimized this alpha-glucosidase assay in 1536-well plate format for identifying the novel small molecule inhibitors with the structures other than the sugar analogs in order to develop the new pharmacological chaperones.
NCGC Assay Protocol Summary:
This is a fluorogenic enzyme assay with 4-methylumbelliferyl-alpha-D-pyranoside as the substrate and rice alpha-glucosidase as the enzyme preparation. Upon the hydrolysis of this fluorogenic substrate, the resulting product, 1. 4-methyllumbelliferone, can be excited at 365 nm and emits at 440 nm which can be detected by a standard fluorescence plate reader. Data were normalized to the controls for basal activity (without enzyme) and 100% activity (with enzyme). In the AC50 values were determined from concentration-response data modeled with the standard Hill equation.
Assay buffer: 50 mM citric acid, 0.005% Tween-20, pH 5.0. (pH 5.0 is an optimal condition for this enzyme assay)
1536-well assay protocol for the human alpha-glucosidase:
(1) Add 2 ul/well of enzyme (4 nM final)
(2) Add 23 nL compounds in DMSO solution. The final titration was 0.7 nM to 77 uM.
(3) Add 1 ul of substrate (400 uM final)
(4) Incubate at room temperature for 20 min.
(5) Add 2 ul stop solution (1M NaOH and 1M Glycine mixture, pH 10)
(6) Detect the assay plate in a ViewLux plate reader (PerkinElmer) with Ex=365 nm and Em=440nm.
Keywords: Alpha-glucosidase, Prope Disease, pharmacological chaperone, chaperone therapy, high throughput screening, alpha-glucosidase inhibitor, MLSMR, MLSCN, NIH Roadmap, qHTS and NCGC
(In general: A counterscreen serves to expose hits that act by an unwanted route or on another target.)
Take `CC(=O)Oc1ccccc1C(=O)O`: the call was inactive.
Then `Cc1[nH]c(=O)c(C#N)cc1-c1ccc2nccn2c1`, with “inactive”; and `Cc1ccc(N(CC2=NCCN2)c2cccc(O)c2)cc1`, with “inactive”.
As for `C[C@]12CCC(=O)C=C1CC[C@@H]1[C@@H]2[C@@H](O)C[C@@]2(C)[C@H]1CC[C@]2(O)C(=O)CO`, the molecule was called inactive.
Then `NS(=O)(=O)c1cc2c(cc1Cl)NC=NS2(=O)=O`, with “inactive”.
Then `Nc1ccc(S(=O)(=O)Nc2ccnn2-c2ccccc2)cc1`, with “inactive”.
Then `CCCCNc1cc(C(=O)O)cc(S(N)(=O)=O)c1Oc1ccccc1`, with “inactive”; and `CCOC(=O)C1=C[C@@]2(CC)CCCN3CCc4c(n1c1ccccc41)[C@H]32`, with “inactive”.
For `NNCCc1ccccc1`, the outcome was inactive.
The result for `O=C1CCc2cc(OCCCCc3nnnn3C3CCCCC3)ccc2N1` reads “inactive”; that for `Cc1cn[nH]c1`, “inactive”.
The result for `CCOC(=O)N1CCC(=C2c3ccc(Cl)cc3CCc3cccnc32)CC1` reads “inactive”; that for `Cc1[nH]c(=O)c(C#N)cc1-c1ccncc1`, “inactive”.
Then `Cc1cnc(NC(=O)C2=C(O)c3ccccc3S(=O)(=O)N2C)s1`, with “inactive”; and `O=c1[nH]cnc2[nH]ncc12`, with “inactive”.
Regarding `Nc1nc2ccc(OC(F)(F)F)cc2s1`, the result was inactive.
Then `CC(C)NCC(O)COc1ccc(COCCOC(C)C)cc1` (stereo not given), with “inactive”; and `O=c1n(CCCN2CCN(c3cccc(Cl)c3)CC2)nc2ccccn12`, with “inactive”.
Then `Cn1cnc([N+](=O)[O-])c1Sc1ncnc2nc[nH]c12`, with “inactive”.
As to `NC(=O)c1cnccn1`, the outcome was inactive.
Then `CN1CCN(CCCN2c3ccccc3Sc3ccc(C(F)(F)F)cc32)CC1`, with “inactive”; and `Nc1nc2c(ncn2COCCO)c(=O)[nH]1`, with “inactive”.
The result for `O=NN(CCCl)C(=O)NCCCl` reads “inactive”; that for `NC(N)=NC(=O)c1nc(Cl)c(N)nc1N`, “inactive”.
Then `CNC[C@H](O)c1cccc(O)c1`, with “inactive”; and `NC[C@H](O)c1ccc(O)c(O)c1`, with “inactive”; and `Cc1oncc1C(=O)Nc1ccc(C(F)(F)F)cc1`, with “inactive”.
As for `Clc1cccc(Cl)c1NC1=NCCN1`, the outcome was inactive.
Then `NCCc1ccc(O)c(O)c1`, with “inactive”; and `OC(CN1CCC(Cc2ccc(F)cc2)CC1)c1ccc(Cl)cc1` (stereo not given), with “inactive”.
The result for `CCCC(CCC)C(=O)O` reads “inactive”; that for `CC(C)(Sc1ccc(CCN(CCCCC2CCCCC2)C(=O)NC2CCCCC2)cc1)C(=O)O`, “inactive”; that for `N[C@@H]1CONC1=O`, “inactive”.
The result for `C1COC(NC(C2CC2)C2CC2)=N1` reads “inactive”.
As to `N=c1nc(N2CCCCC2)cc(N)n1O`, the molecule was classed as inactive.

The values above are taken from PubChem BioAssay (NCATS).
